From PubChem
D1 ag – human D1 receptor agonism; P21728; HEK293 T-REx D1 cells, calcium flux, agonist mode; activation, % at 2 µM; actives 1% (n = 360,000); in the data active means activation above about 30%; further: 0% is about no effect
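Inducible HEK293 T-REx D1 cells, force-coupled to calcium signalling, were plated at 4000 cells/well with tetracycline and held overnight at 30 C. After no-wash calcium dye loading, compound-evoked calcium rise over 180 s flagged agonists.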
TRHR agonist-1 – agonists of human TRH receptor; P34981; TRHR cells, calcium flux fluo-8, FDSS agonist mode; activation, % at 2 µM; actives 0.18% (n = 360,000); in the data active means activation above about 30%; further: 0% is about no effect
Target sequence (P34981 whole entry, looked up): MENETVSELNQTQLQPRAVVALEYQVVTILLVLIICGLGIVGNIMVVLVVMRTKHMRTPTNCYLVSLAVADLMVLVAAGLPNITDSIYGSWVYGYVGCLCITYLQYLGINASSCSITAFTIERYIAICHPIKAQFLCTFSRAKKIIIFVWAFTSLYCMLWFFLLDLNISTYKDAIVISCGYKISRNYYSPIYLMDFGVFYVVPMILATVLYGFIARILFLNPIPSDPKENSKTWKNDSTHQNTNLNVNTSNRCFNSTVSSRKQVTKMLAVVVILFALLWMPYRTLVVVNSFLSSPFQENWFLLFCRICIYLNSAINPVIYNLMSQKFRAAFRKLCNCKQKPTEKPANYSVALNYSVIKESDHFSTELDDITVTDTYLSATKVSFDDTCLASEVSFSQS
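TRHR-expressing cells, plated overnight in medium with 10% serum, were loaded with fluo-8 calcium dye at room temperature. After a 10 s baseline, library compound was pin-added and calcium release was recorded kinetically (ex 480/em 530) as agonist response.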
Epigenetic derep – regulators of epigenetic silencing causing reporter derepression in mouse cells; murine LDR cells, GFP reporter derepression, 30 h; Potency, µM (doses to about 53.9 µM), without a hit: top-dose GFP activation, usual class: activators; actives 0.2% (n = 280,000); AID 1865; further: potency means the concentration at half of the fitted maximal effect; % of control where 0% means no effect; nearly all actives have a fitted effect of over 60% in size
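Readout is the number of GFP-expressing murine LDR cells, counted by cytometry following washing. Cells were treated with compound for 30 h at 37 C; the stably integrated CMV-GFP locus is normally silent.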
TRHR enhancer-1 – allosterically enhances the human TRH receptor | AID 493056 | P34981 | actives 0.66% (n = 360,000) | enhancement, % at 2 µM | TRHR cells, fluo-8 calcium fluorescence, EC20 TRH enhancement; in the data active means enhancement above about 30%; further: 0% is about no effect
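TRHR-expressing cells loaded with fluo-8 calcium dye were read kinetically (ex 480/em 530) during compound addition, then stimulated with an EC20 of TRH (10 nM final). Enhancement of the Gq-mediated intracellular calcium response was scored.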
D1 antag – human D1 dopamine receptor antagonism; actives 3.2% (n = 360,000); P21728; activity change, negative = inhibition, % at 10 µM; HEK293 TREx D1 cells, calcium flux, dopamine EC80; stronger effect = lower value; in the data active means activity change below about -30%; further: on the % scale 0 is the no-effect control and ±100 the full control effect
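Kinetic fluorescence of a calcium dye serves as the read-out. D1-expressing Hek293 Trex cells, induced overnight at 30 C, are exposed to compound for 180 s before an EC80 dopamine addition, then read 180 s further.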
D1 potentiator – potentiators of human D1 dopamine receptor. AID 504651. actives 0.036% (n = 360,000). HEK293 TREx D1 cells, calcium flux, dopamine EC20 potentiation. potentiation, % at 10 µM; in the data active means potentiation above about 30%; further: 0% is about no effect
TRHR enhancer-2 – confirmation of human TRH receptor allosteric enhancers | 970 tested, under 10 active | shares compounds with TRHR enhancer-1 | TRH receptor cell assay, enhancer confirmation qHTS | activity change, negative = inhibition, % at 46.1 µM;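 further: compound effect scored on response to added TRH at EC20 of 10 nM; 0% is about no effect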
TRHR agonist-2 – human TRH receptor agonism confirmation | shares compounds with TRHR enhancer-1 | TRHR-expressing cells, agonist activation read-out | Potency, µM (series often up to 46.1 µM), for inactives: at the top dose activation, hits mostly activators | actives 8% (n = 970); further: potency means the concentration at half of the fitted maximal effect; 0% is about no effect; nearly all actives have a fitted effect of over 75% in size
* = called active by the depositor; ? = inconclusive; . = no result shown; [ ] = dose if it differs, or a comment. In the library only some 4.6% were active in any assay of this set; here they are far more common. Unless noted, the call rests on the fitted dose curve; in most records, active means well fitted curve in the direction sought with a large enough effect; inconclusive means small, poorly fitted or top-dose-only effect, or another doubt; inactive means no such curve, though single readings can be large; an effect the other way counts as inactive or inconclusive.

SMILES | D1 ag | TRHR agonist-1 | Epigenetic derep | TRHR enhancer-1 | D1 antag | D1 potentiator | TRHR enhancer-2 | TRHR agonist-2
Cc1csc(NC(=O)CSc2nc(=O)[nH]c3c2CCCC3)n1 | 6 | 0 | . | 66* | 11 | -3 | -7 | 1%
Cc1ccccc1NC(=O)c1ccc2nc(Cc3ccccc3)oc2c1 | 3 | 0 | -2% | 5 | 9 | 1 | . | .
C[N+](C)(C)CCOC(N)=O | 9 | 29 | 1% | 4 | 2 | -4 | 3 | 4%
Cc1cccc(S(=O)(=O)c2cn(Cc3ccc(F)cc3)c3cc(N4CCCCC4)c(F)cc3c2=O)c1 | 1 | 2 | 0% | 4 | 5 | 1 | . | .
Cc1cc(=O)n2nc(N3CCC(C(=O)Nc4ccc(Br)cc4F)CC3)sc2n1 | 1 | -1 | -5% | -1 | 4 | -3 | . | .
NC(=O)COC(=O)c1c2c(nc3ccccc13)CCCCC2 | 1 | 0 | 10% | 49* | -17 | -3 | 0 | 6%
COc1ccc(S(=O)(=O)N2CCCC(C(=O)NCc3cccnc3)C2)cc1 (centres undefined) | 1 | 0 | . | 7 | 9 | 1 | . | .
CC1=CC[C@@]2(CO)COC(c3ccccc3O)C1C2 (some centres undefined) | . | . | 0% | . | . | . | . | .
Cc1ccc(N2CC(C(=O)N3CCc4ccccc43)CC2=O)cc1 (centres undefined) | -1 | -1 | 0% | 0 | -13 | -3 | . | .
CC(C)c1c(C(=O)N/N=C/c2cccs2)nnn1-c1nonc1N | 22 | 0 | . | -2 | 24 | 0 | . | .
O=C(N/N=C/c1c(O)n(Cc2ccccc2)c(=O)c2ccccc12)c1cccnc1 | 47* | 30* | -3% | 4 | 10 | 4 | -1 | 21µM*
Cc1cc(-c2nn(-c3ccccc3F)cc2CNCCc2cnc[nH]2)c(C)s1 | 3 | 0 | -3% | 51* | -5 | -2 | -2 | 1%
CCOC(=O)C1CCN(c2nc3c(S(=O)(=O)c4ccc(C)c(C)c4)nnn3c3ccc(Cl)cc23)CC1 | 2 | 0 | 1% | -3 | -5 | -8 | . | .
COc1ccccc1NC(=O)CC1COc2ccccc2O1 (centres undefined) | 1 | 0 | 2% | 47* | 9 | -4 | 5 | 1%
COc1ccccc1-c1nnc(SCCOc2ccccc2C)o1 | 15 | 0 | -3% | -4 | 0 | 1 | . | .
CCOC(=O)c1cc(-c2ccccc2)n(CC(=O)NC(C)(C)C)c1C | -1 | -2 | 1% | 57* | 5 | -2 | -11 | 0%
CC(=O)Nc1ccccc1-c1nn[nH]n1 | 2 | 44* | 3% | 11 | 1 | 9 | -6 | -1%
CCOc1cc(CNc2ccc(O)cc2)cc(Br)c1OCc1ccccc1 | 2 | 1 | 2% | 1 | 12 | -4 | . | .
COc1ccc(Cn2nnnc2CN(CCCN2CCOCC2)Cc2cc3cc(OC)ccc3[nH]c2=O)cc1 | 3 | 0 | 4% | 43* | 1 | -3 | 8 | -1%
Cc1cccc(NC(=O)CCS(=O)(=O)c2cc(Br)cc3c2N(C(=O)C2CC2)CC3)c1 | 1 | -1 | ? | -4 | 1 | -3 | . | .
CCCn1c(=N)c(C(=O)NC(C)c2ccccc2)cc2c(=O)n3ccccc3nc21 (centres undefined) | 0 | 0 | 1% | 14 | -4 | 1 | . | .
COc1ccc2nc(N=Nc3ccc(N(C)C)cc3)sc2c1 | 8 | -1 | 0% | 86* | -10 | -2 | 3 | -1%
COc1ccccc1N1C(C)=CC(=C(C#N)c2nc3ccccc3s2)C=C1C | 191* | 46* | ? | -6 | -24 | 11 | ? | 18µM*
Cc1[nH]nc2c1C(c1cnn(C)c1)C(C#N)=C(N)O2 (centres undefined) | 4 | 1 | 1% | 55* | -5 | -2 | -1 | -1%
CC(=O)c1cccc(-n2c(=O)c3c4c(sc3n(CC(=O)c3ccc(Cl)cc3)c2=O)CN(C(C)=O)CC4)c1 | -1 | 0 | 1% | 2 | 15 | 0 | . | .
SMILES | D1 ag | TRHR agonist-1 | Epigenetic derep | TRHR enhancer-1 | D1 antag | D1 potentiator | TRHR enhancer-2 | TRHR agonist-2
O=C(N/N=C/c1ccc(N2CCOCC2)c([N+](=O)[O-])c1)c1ccc(F)cc1 | -1 | 0 | 1% | 100* | . | -1 | 7 | 2%
O=C(NCc1cccs1)Nc1cc(Cl)ccc1Cl | 16 | -4 | 4% | 41* | 1 | -9 | -5 | 3%
CC(=O)N1CCC(N(Cc2ccc(C)o2)C(=O)Nc2cccc(C(F)(F)F)c2)CC1 | -1 | -1 | -1% | 3 | -2 | 1 | . | .
S=C(Nc1ccc(Cl)cc1)N1CCN(C2CCCCC2)CC1 | 7 | 0 | 1% | 53* | 8 | -2 | 4 | 8%
CCN(CCO)Cc1csc2cc(C)ccc12 | 3 | 0 | 0% | 1 | -7 | -2 | . | .
Cc1nnc2ccc(N3CCCC3)nn12 | 2 | 0 | 2% | 6 | -1 | -3 | . | .
COc1ccc(/C=C2\CC/C(=C\c3ccc(OC)cc3OC)C2=O)c(OC)c1 | 54* | 34* | ? | -5 | 10 | -1 | 0 | 23µM*
Nc1nc(SCC(=O)N2CCOCC2)[nH]c(=O)c1-c1ccccc1 | 3 | 1 | 1% | 65* | 7 | -1 | 7 | 0%
Cc1nc(S(=O)(=O)N2CCN(C3c4ccccc4-c4ccccc43)CC2)cn1C | 5 | 1 | 1% | 43* | 22 | 6 | 8 | 5%
COc1cccc(-c2cc(C(=O)Nc3ccc(OC)c(OC)c3)no2)c1 | 3 | 27 | -2% | 2 | 8 | 4 | 1 | 2%
COc1ccc(C2CC(=O)NC(NC(=O)c3ccc(Br)cc3)=N2)c(OC)c1OC (centres undefined) | -1 | 0 | 0% | 2 | 11 | 1 | . | .
Cc1c(CNC(C)CCc2ccccc2)c(C(=O)O)c(C)n1Cc1ccc(F)cc1 (centres undefined) | -1 | 0 | 0% | -8 | 2 | -1 | . | .
C=CCn1cc(C(=O)N2CCN(C)CC2)c(=O)c2cc(S(=O)(=O)N(CC)CC)ccc21 | 3 | 1 | . | 53* | -14 | -6 | -4 | -1%
O=S(=O)(NC1CCCCC1N1CCN(c2ccccc2F)CC1)c1ccc(Cl)cc1 (centres undefined) | 6 | 33* | . | -9 | -9 | -4 | -10 | ?
Cc1cccc(NC(=O)N2CCC3(CC2)Oc2ccccc2C(=O)N3Cc2ccccc2F)c1C | 1 | 1 | 6% | 4 | 4 | 1 | . | .
